Activity calls are given as the source filed them.
Legend:
[1] = small molecules captured by biotinylated probe aFSTL3 – biochemical, small-molecule microarray, fluorescence 635/667, stem cell growth factor project, primary screen (AID 1064); conditions: higher = more signal;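 also: measures binding of the biotinylated anti-FSTL3 antibody to printed compounds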
[2] = binders from COS7 lysate, DM2A8 probe, primary screen, torsin A project, cell lysate, small-molecule microarray, fluorescence 635/667 (AID 1065); conditions: higher = more signal, COS7 lysate expressing mutant human TOR1A
[3] = small molecules captured by biotinylated probe aFGF2 – biochemical, small-molecule microarray, fluorescence 635/667, stem cell growth factor project, primary screen (AID 1067); conditions: higher = more signal;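 also: measures binding of biotinylated aFGF2 protein to printed compounds on slides; z-score merges feature fluorescence and signal-to-noise across triplicate slides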
[4] = small molecules captured by biotinylated probe aFGF10 – biochemical, small-molecule microarray, fluorescence 635/667, stem cell growth factor project, primary screen (AID 1071); conditions: higher = more signal;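 also: score merges 667 nm spot intensity and signal to noise from triplicate slides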
[5] = biological target: Neurogenic locus notch homolog protein 2 (Homo sapiens) (UniProt Q04721); assay: small molecules binding Notch2 protein – biochemical, small-molecule microarray, 635 nm fluorescence, stem cell growth factors, primary screen (AID 1073); conditions: higher = more signal
Chain of Neurogenic locus notch homolog protein 2 (Homo sapiens) (Q04721 whole entry, looked up, canonical isoform): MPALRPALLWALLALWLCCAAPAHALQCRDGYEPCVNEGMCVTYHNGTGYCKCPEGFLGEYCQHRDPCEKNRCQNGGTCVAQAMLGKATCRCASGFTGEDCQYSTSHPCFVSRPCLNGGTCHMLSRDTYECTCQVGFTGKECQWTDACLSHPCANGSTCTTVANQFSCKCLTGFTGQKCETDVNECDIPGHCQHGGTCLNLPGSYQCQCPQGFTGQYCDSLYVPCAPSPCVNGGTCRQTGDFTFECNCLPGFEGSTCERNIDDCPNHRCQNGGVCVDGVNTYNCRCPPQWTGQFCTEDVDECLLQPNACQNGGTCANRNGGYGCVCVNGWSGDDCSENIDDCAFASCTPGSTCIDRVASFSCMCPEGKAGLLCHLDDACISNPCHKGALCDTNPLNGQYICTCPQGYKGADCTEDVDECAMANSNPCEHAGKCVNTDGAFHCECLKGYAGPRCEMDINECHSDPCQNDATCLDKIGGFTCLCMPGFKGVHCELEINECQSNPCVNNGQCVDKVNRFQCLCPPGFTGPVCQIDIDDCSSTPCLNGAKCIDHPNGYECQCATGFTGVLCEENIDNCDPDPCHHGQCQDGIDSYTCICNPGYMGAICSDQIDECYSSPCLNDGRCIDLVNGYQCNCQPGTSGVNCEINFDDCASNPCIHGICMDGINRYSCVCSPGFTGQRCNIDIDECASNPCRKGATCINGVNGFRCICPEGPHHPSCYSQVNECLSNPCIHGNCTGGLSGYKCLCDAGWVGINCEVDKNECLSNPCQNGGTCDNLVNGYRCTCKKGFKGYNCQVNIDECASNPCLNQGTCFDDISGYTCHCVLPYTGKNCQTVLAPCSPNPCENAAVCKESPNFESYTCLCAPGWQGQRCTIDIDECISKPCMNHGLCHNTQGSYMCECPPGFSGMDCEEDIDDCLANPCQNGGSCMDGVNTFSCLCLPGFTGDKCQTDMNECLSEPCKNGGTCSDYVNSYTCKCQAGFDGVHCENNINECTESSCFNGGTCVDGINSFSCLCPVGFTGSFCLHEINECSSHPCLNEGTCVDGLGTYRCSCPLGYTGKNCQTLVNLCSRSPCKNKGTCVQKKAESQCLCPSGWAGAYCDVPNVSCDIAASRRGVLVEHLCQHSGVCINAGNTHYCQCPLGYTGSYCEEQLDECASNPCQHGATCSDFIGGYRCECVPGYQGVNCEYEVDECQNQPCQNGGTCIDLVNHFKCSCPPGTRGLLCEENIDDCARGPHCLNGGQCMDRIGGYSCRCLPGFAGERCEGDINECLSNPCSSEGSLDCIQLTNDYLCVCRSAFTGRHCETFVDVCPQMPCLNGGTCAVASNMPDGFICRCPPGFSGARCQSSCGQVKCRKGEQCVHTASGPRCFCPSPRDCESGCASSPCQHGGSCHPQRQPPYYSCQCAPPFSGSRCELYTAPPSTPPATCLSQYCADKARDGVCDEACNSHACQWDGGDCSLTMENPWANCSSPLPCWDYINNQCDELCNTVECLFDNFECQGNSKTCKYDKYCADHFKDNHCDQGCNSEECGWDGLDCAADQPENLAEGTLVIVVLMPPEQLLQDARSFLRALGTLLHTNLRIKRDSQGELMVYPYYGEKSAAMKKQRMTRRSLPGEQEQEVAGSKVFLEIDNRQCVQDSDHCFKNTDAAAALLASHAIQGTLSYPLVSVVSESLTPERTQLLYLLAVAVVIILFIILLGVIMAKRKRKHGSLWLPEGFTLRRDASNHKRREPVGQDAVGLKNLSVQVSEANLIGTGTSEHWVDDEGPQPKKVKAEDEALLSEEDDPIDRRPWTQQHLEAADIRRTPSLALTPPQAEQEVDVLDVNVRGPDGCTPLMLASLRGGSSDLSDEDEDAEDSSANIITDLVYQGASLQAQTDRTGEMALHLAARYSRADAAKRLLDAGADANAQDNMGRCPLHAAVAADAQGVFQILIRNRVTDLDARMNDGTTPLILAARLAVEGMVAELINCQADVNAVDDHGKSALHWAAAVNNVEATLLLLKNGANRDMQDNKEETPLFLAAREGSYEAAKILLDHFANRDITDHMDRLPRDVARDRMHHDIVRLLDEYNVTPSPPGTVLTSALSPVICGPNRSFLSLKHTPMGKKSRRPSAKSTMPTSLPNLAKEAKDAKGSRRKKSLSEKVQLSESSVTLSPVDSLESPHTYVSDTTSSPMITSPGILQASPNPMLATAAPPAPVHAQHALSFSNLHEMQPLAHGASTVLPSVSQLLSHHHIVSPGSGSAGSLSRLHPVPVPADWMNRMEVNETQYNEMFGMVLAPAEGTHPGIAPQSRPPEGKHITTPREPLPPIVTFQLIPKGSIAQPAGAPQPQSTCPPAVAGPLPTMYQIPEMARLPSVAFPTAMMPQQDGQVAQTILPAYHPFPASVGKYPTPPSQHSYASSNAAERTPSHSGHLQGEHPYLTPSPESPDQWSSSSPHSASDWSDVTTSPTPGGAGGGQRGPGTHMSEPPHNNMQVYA

[6] = biological target: Pro-neuregulin-1, membrane-bound isoform (Homo sapiens) (UniProt Q02297); assay: small molecules binding neuregulin-1 protein – biochemical, small-molecule microarray, fluorescence 635/667, psychiatric disease protein project, primary screen (AID 1075); conditions: NRG1 binding, 635 nm fluorescence, higher = more signal;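 also: score combines 667 nm spot fluorescence with signal to noise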
Chain of Pro-neuregulin-1, membrane-bound isoform (Homo sapiens) (Q02297 whole entry, looked up, the tested form may be a part, canonical isoform): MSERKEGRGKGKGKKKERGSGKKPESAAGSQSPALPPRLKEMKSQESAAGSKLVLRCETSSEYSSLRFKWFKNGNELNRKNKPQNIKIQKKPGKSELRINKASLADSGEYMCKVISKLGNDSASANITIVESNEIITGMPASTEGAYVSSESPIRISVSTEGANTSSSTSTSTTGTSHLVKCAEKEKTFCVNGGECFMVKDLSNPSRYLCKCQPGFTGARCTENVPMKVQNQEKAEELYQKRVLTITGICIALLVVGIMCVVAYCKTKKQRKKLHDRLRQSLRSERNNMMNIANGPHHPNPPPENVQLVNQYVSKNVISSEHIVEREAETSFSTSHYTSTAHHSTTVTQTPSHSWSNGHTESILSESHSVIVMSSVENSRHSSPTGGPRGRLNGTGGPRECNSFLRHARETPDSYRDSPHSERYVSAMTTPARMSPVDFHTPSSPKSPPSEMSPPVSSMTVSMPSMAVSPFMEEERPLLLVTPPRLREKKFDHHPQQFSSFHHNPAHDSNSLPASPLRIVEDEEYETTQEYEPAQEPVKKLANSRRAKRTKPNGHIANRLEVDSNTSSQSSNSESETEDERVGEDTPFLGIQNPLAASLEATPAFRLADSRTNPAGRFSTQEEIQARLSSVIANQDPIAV

[7] = tested on: Neuregulin-1 EGF-like domain; assay: small molecules binding NRG1 EGF domain – biochemical, small-molecule microarray, 635 nm fluorescence, primary screen (AID 1081); conditions: higher = more signal;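 also: binding of the protein to compounds printed on small-molecule microarray slides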
[8] = FRG1 expression reporter modulators in myotubes – cell-based, C2C12 myotubes, firefly/Renilla luciferase, luminescence, FRG1 inhibition for FSHD, primary screen (AID 1084); conditions: FRG1 promoter luciferase, higher = more signal, called active from +8 up or from −8 down
[9] = small molecules captured by biotinylated probe aFST – biochemical, small-molecule microarray, fluorescence 635/667, stem cell growth factor project, primary screen (AID 1086); conditions: higher = more signal;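 also: score merges 667 nm fluorescence with signal-to-noise of each printed compound spot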
[10] = binders of probe aHhip on microarray, primary screen, stem cell growth factor project, biochemical, small-molecule microarray, fluorescence 635/667 (AID 1087); conditions: higher = more signal;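 also: score merges spot fluorescence at 667nm with spot signal to noise ratio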
[11] = tested on: PRMT1 (protein arginine N-methyltransferase 1); assay: small molecules binding arginine methyltransferase PRMT1 – biochemical, small-molecule microarray, 635 nm fluorescence, primary screen (AID 1088); conditions: higher = more signal;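 also: binding of Prmt1 protein to compounds spotted on small-molecule microarray slides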
[12] = growth effects on S. cerevisiae YJM789 – YJM789 clinical isolate, OD600, 24 h, basal, primary screen (AID 1089); conditions: higher = more signal, called active from +8 up or from −8 down;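 also: growth of clinical yeast isolate S. cerevisiae YJM 789 seeded 1000 cells per well; test concentration not given here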
[13] = S. pombe growth modifiers, basal conditions – strain 972, OD600, 24 h, no modulator, primary screen (AID 1090);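 also: basal condition with compound alone and no growth modifier present; test concentration not given here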; conditions: S. pombe 972 growth, higher = more signal, called active from +8 up or from −8 down
[14] = budding yeast growth modifiers under rapamycin – strain BY4716, OD600, 96 h, primary screen (AID 1091); also: test concentration not given here; conditions: S. cerevisiae BY4716 + rapamycin, higher = more signal, called active from +8 up or from −8 down
[15] = biological target: Torsin-1A-interacting protein 2 (Homo sapiens) (UniProt Q8NFQ8); assay: small molecules binding lysate-expressed LULL1 – cell lysate, human LULL1 lysate, 635/667 nm fluorescence, primary screen (AID 1092); conditions: small-molecule microarray, hLULL1 lysate binding, 635 nm fluorescence; higher = more signal;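 also: probe is lysate of COS7 cells overexpressing human LULL1; score merges per-feature 667 nm fluorescence with signal-to-noise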
Chain of Torsin-1A-interacting protein 2 (Homo sapiens) (Q8NFQ8 whole entry, looked up): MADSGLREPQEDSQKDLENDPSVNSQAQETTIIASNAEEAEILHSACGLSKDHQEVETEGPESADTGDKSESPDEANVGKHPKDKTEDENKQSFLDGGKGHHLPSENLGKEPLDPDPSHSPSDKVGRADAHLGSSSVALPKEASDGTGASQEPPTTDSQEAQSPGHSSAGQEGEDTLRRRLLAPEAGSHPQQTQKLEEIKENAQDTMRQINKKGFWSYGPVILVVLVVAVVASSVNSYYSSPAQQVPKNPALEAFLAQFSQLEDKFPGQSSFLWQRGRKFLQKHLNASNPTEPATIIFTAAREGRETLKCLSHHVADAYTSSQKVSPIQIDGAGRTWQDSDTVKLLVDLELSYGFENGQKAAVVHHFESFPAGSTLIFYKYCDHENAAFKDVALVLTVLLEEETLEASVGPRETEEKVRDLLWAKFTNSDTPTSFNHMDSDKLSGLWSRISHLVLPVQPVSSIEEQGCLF

[16] = optical density change of DRC41 E. coli – strain DRC41, OD650, 24 h, E. coli filamentation project, primary screen (AID 1093);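 also: MC1000 strain lacking acrAB efflux and sulA so SOS filamentation is blocked; test concentration not given here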; conditions: E. coli DRC41 growth, higher = more signal, called active from +8 up or from −8 down
[17] = probe aLefty2 binding to arrayed compounds – biochemical, biotinylated probe, 635/667 nm fluorescence, primary screen (AID 1094); conditions: small-molecule microarray, higher = more signal;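 also: score merges spot fluorescence near 667 nm with spot signal-to-noise ratio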
[18] = tested on: Noggin (protein binding on small-molecule microarray); assay: small molecules binding Noggin protein – biochemical, 635/667 nm fluorescence, primary screen (AID 1095); conditions: 635 nm fluorescence, higher = more signal;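 also: score merges 667 nm feature fluorescence with signal to noise over triplicate slides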
[19] = biological target: Neurogenic locus notch homolog protein 3 (Homo sapiens) (UniProt Q9UM47); assay: small molecules binding NOTCH3 protein – biochemical, 635/667 nm fluorescence, primary screen (AID 1096); conditions: small-molecule microarray, 635 nm fluorescence, higher = more signal
[20] = probe aEGFR binding to arrayed compounds – biochemical, biotinylated probe, 635/667 nm fluorescence, primary screen (AID 1097); conditions: small-molecule microarray, higher = more signal;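 also: probe is a biotinylated anti-EGFR antibody binding compounds printed on slides; score combines fluorescence near 667 nm and signal to noise of each spot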

Row | Compound | composite z-score [1] | composite z-score [2] | composite z-score [3] | composite z-score [4] | composite z-score [5] | composite z-score [6] | composite z-score [7] | z-score [8] | composite z-score [9] | composite z-score [10] | composite z-score [11] | z-score [12] | z-score [13] | z-score [14] | composite z-score [15] | z-score [16] | composite z-score [17] | composite z-score [18] | composite z-score [19] | composite z-score [20]
1 | COCCOC(=O)N1C(=O)[C@@]2(c3cc(C#Cc4ccc(OC)cc4)ccc31)[C@H](c1ccc(O)cc1)N1[C@H](c3ccccc3)[C@H](c3ccccc3)OC(=O)[C@H]1[C@@H]2C(=O)NC[C@H](O)c1ccccc1 | -0.273 | 0.101 | -0.155 | 0.63 | 1.29 | 1.53 | 1.34 | 0.1 (inactive) | 0.536 | 0.192 | 1.54 | 1.5 (inactive) | 0.217 (inactive) | 2.82 (inactive) | 2.16 | 0.873 (inactive) | -0.09 | 1.48 | 1.08 | 0.0209
2 | CCOC(=O)C[C@H]1[C@H](OC(=O)Cc2ccc3c(c2)OCO3)[C@@H](NC(=O)c2ccc(-c3ccccc3)cc2)c2cc(OCCCO)ccc2N1C(=O)c1ccc2ccccc2n1 | -0.472 | 0.783 | -0.131 | 0.228 | 0.399 | 0.281 | 0.167 | -4.52 (inactive) | 0.0972 | -0.236 | 0.0972 | -1.84 (inactive) | -2.89 (inactive) | -1.13 (inactive) | 0.417 | 1.63 (inactive) | -0.168 | 0.0955 | 0.257 | -0.0661
3 | O=C1OCCC=C[C@H]2OC34C=CCN(CCN5CCOCC5)C(=O)[C@H]3N(CCCCCCO)C(=O)[C@@H]4C12 (stereo not given in full) | -0.174 | -0.352 | -0.147 | 0.0933 | -0.849 | -0.0296 | 0.988 | -0.263 (inactive) | -0.235 | -0.169 | 0.358 | 0.807 (inactive) | -1 (inactive) | 0.201 (inactive) | 0.562 | 0.15 (inactive) | -0.294 | -0.627 | -0.017 | -0.251
4 | CN(C)C(=O)[C@]1(Cc2ccccc2N=[N+]=[N-])N=C(c2ccc(OCCCO)cc2)O[C@@H]1c1ccccc1 | 0.127 | 0.227 | 0.0901 | 0.071 | 1.31 | 1.78 | 1.13 | -2.65 (inactive) | 0.627 | -0.374 | 1.39 | -0.958 (inactive) | -2.29 (inactive) | -0.195 (inactive) | 3.02 | 0.677 (inactive) | 0.149 | 1.21 | 0.905 | -0.0512
5 | C=CCC(OC(C)=O)[C@@H]1[C@@H](N(Cc2ccc(-c3ccccc3)cc2)C(=O)Cc2ccc(F)cc2)c2cc(OCCCO)ccc2N1C(=O)c1ccc(-c2ccccc2)cc1 (stereo not given in full) | 0.124 | 0.143 | -0.0145 | -0.0694 | -0.305 | -0.23 | -0.937 | -0.432 (inactive) | 0.0621 | -0.0994 | -0.838 | -2.19 (inactive) | -0.379 (inactive) | -0.694 (inactive) | -0.404 | 0.996 (inactive) | 0.0631 | -0.237 | -0.239 | -0.0372
6 | CCC(CC)C(O)C1C=CC2C(=O)N(C)C(=O)C2N1Nc1ccccc1 (stereo not given) | 0.53 | 0.219 | 0.117 | 0.258 | 1.47 | 1.47 | 0.816 | 1.97 (inactive) | 0.876 | -0.134 | 1.02 | -0.0298 (inactive) | -0.575 (inactive) | 0.0024 (inactive) | 3.07 | 0.103 (inactive) | -0.0321 | -0.0929 | 1.06 | -0.0828
7 | CCOC(=O)C[C@H]1[C@H](OC(=O)c2ccc(C(=O)c3ccccc3)cc2)[C@@H](NC(=O)c2ccc(-c3ccccc3)cc2)c2cc(OCCCO)ccc2N1C(=O)c1ccccc1 | -0.57 | -0.264 | -0.212 | 0.577 | 0.639 | 0.771 | 0.744 | 0.805 (inactive) | 0.319 | -0.164 | 1.36 | -0.575 (inactive) | -0.34 (inactive) | -0.169 (inactive) | 1.45 | -0.83 (inactive) | -0.221 | 0.421 | 1.03 | 0.0911
8 | COC(=O)C(CC#Cc1ccc2c(c1)[C@]1(C(=O)N2)[C@H](c2ccc(O)cc2)N2[C@H](c3ccccc3)[C@H](c3ccccc3)OC(=O)[C@H]2[C@@H]1C(=O)Nc1nc2ccccc2s1)C(=O)OC | -0.386 | 0.372 | 0.0402 | 1.08 | 1.23 | 1.44 | 1.24 | -0.532 (inactive) | 0.313 | -0.0672 | 1.54 | -1.28 (inactive) | -0.496 (inactive) | -1.33 (inactive) | 3.22 | 0.91 (inactive) | 0.0669 | 0.508 | 1.13 | 0.0414
9 | CCCC=C(CCC)[C@@H](NS(=O)(=O)c1cccs1)c1ccc(C(=O)OC)cc1 | 0.002 | -0.0193 | 0.0969 | 0.646 | 1.53 | 1.94 | 1.18 | -3.86 (inactive) | 0.969 | 0.398 | 0.946 | 0.212 (inactive) | -1.19 (inactive) | 0.602 (inactive) | 3.43 | -0.0839 (inactive) | -0.0375 | -0.213 | 0.882 | -0.11
10 | OC([C@@H]1CC(c2ccccc2)=NO1)[C@H]1CC(c2ccccc2)=NO1 (stereo not given in full) | 0.0787 | -0.141 | -0.0634 | 0.287 | 0.178 | -0.0896 | 0.563 | 0.364 (inactive) | 0.227 | 0.0024 | -0.629 | 0.784 (inactive) | -0.786 (inactive) | 1.55 (inactive) | 0.299 | 2.52 (inactive) | -0.0748 | 0.281 | -0.158 | 0.0655

Source: PubChem BioAssay
